Compounds with a hit are over-represented: about 22% of the library has one in this group of screens.
LmPK inhibitor: inhibitors of Leishmania mexicana pyruvate kinase; purified LmPK, Kinase-Glo ATP luminescence, 1 h; Potency, µM (series often up to 57.5 µM), inactives show at the top dose activity change, negative = inhibition, most hits filed as inhibitors; hit rate 0.37% among 290,000; AID 1721; further: potency means the concentration at half of the fitted maximal effect; on the % scale 0 is the no-effect control and ±100 the full control effect
Target sequence (Q27686 whole entry, looked up): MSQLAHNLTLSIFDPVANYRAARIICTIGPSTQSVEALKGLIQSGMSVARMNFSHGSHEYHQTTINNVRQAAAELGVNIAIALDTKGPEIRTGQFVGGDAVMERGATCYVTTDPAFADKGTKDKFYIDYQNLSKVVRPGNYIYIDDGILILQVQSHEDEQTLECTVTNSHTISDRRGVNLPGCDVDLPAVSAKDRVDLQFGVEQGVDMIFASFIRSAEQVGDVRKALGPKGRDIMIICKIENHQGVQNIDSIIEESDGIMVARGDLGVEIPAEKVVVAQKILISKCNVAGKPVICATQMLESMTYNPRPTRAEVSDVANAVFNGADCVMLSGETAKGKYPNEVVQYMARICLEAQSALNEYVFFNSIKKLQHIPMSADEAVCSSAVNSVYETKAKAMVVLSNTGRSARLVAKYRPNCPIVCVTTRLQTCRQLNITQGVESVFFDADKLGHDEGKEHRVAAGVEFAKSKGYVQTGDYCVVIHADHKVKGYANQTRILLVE
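Purified LmPK (0.1 nM) converted ADP (0.1 mM) to ATP with PEP (0.5 mM) in imidazole buffer pH 7.2 with KCl and MgCl2, 1 h at room temperature. ATP was read by Kinase-Glo luminescence; data normalized to uninhibited and no-enzyme controls.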
Shiga inhibitor: inhibitors of Shiga toxin in Vero cells. Vero cells, Shiga toxin protein synthesis inhibition reporter. inhibition, % at 38.7 µM. hit rate 9.2% among 290,000; in the data active means inhibition mostly above about 28%, no sharp cut-off; inactive means mostly below about 43%; further: 0% is about no effect
Pf growth 48h: inhibits P. falciparum growth in the first generation, 48 h; P. falciparum luciferase growth in erythrocytes, 48 h; Potency, µM (highest dose often 28.7 µM), for the others: at the top dose activity change, negative = inhibition, hits mostly inhibitors; hit rate 5.9% among 310,000; further: potency means the concentration at half of the fitted maximal effect; on the % scale 0 is the no-effect control and ±100 the full control effect
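In quantitative HTS format, infected erythrocytes bearing luciferase-reporter parasites were treated for a single generation at 37 C. Luminescence after adding detection reagent served as the growth measure.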
Pf growth 96h: inhibits malaria parasite growth, 96 h | P. falciparum luciferase reporter growth, 96 h | Potency, µM (highest dose often 28.7 µM), inactives show at the highest dose activity change, negative = inhibition, actives largely listed as inhibitors | hit rate 6.9% among 320,000; further: potency means the concentration at half of the fitted maximal effect; on the % scale 0 is the no-effect control and ±100 the full control effect
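P. falciparum expressing integrated firefly luciferase grown in erythrocytes (2% hematocrit, 0.05% parasitemia final) with compounds for 96 hours at 37 C, 5% CO2. Growth inhibition read as loss of luminescence after adding luciferase detection reagent.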
CHX counter: affects cycloheximide protein synthesis inhibition readout, counter-screen | cell reporter, cycloheximide protein synthesis inhibition counterscreen | max response, % | hit rate 12% among 300,000 | AID 2314; in the data active means max response mostly above about 13%, no sharp cut-off; inactive means mostly below about 14%; further: read at 38.3 µM for the half of the compounds with a filed dose; 0% is about no effect
* = called active by the depositor; ? = inconclusive; . = no result shown; + = active, no number; [ ] = remark or other dose. Unless noted, the call rests on the fitted dose curve; in most records, active means well fitted inhibition curve with a large enough effect; inconclusive means small, poorly fitted or top-dose-only effect, or another doubt; inactive means no such curve, though single readings can be large or run the other way.

SMILES | LmPK inhibitor | Shiga inhibitor | Pf growth 48h | Pf growth 96h | CHX counter
CCC(C)(C)NC(=O)CN(CCc1cccc(C)c1)C(=O)c1csnn1 | 0% | -4 | -14% | 0% | -4
COc1ccccc1NC(=O)c1cc[n+](C)cc1 | 1% | -7 | 5% | ? | -2
O=C(CSc1nnc(NC(=O)C2CC2)s1)NCc1ccccc1Cl | -8% | -2 | -7% | -24% | -1
Cc1ccc(NS(=O)(=O)c2ccc(-c3cnc(C4CC4)o3)cc2)cc1 | 3% | 8 | 7% | 12µM* | 2
CC(=O)Nc1ccc(NC(=O)Nc2ccccc2)cc1 | -1% | 64* | 98% | 103% | 25*
COc1cc2ccccc2cc1C(=O)Nc1cccnc1 | 1% | 76* | 112% | . | 33*
Cc1cccc(C(=O)N/N=C/c2ccccn2)c1 | -4% | 91* | -60% | -97% | 25*
O=C(Nc1cccc2cccnc12)c1ccc(Br)cc1 | . | 44 | . | . | 31*
CCN1CCN(C(=O)c2ccc3c(c2)S(=O)(=O)c2ccccc2C3=O)CC1 | 6% | 18 | 20% | -23% | 5
Cn1c(SCC(=O)N/N=C/c2ccccn2)nnc1-c1ccccc1 | 1% | -12 | 10% | -5% | -1
Cc1cc2c3c(c1C)C1(C(=O)N3C(C)(C)CC2C)C(C#N)=C(N)Oc2cc(O)ccc21 (stereo not given) | 2% | -12 | . | 10µM* | -4
COc1ccccc1NC(=O)Nc1ccccc1SC | 1% | 35 | -2% | 42% | 1
Cc1cc(C)c(NC(=O)CC(=O)c2ccccc2)c(Cl)c1 | -1% | 65* | 19% | 8% | 22*
O=C(CCSc1ccc(F)cc1)NNC(=O)c1ccccc1Cl | . | . | -1% | 0% | .
CCC1CSC(=Nc2ccc(C)cc2)N1C(=O)CN1C(=O)NC2(CCCC2)C1=O (stereo not given) | 1% | 74* | -54% | -45% | 34*
CCN(CC)C(=O)[C@@]1(c2ccccc2)C[C@@H]1CN | . | . | -7% | -4% | .
CCOC(=O)c1sc(Nc2ccc(Br)cc2)nc1C | 2% | 89* | ? | ? | 30*
Cc1cccc(N=C2NC(=O)/C(=C\c3cccs3)S2)c1 | -2% | 67* | 30% | 14% | 34*
COc1ccccc1CNC(=O)c1cc2ccccc2oc1=O | -2% | -12 | -17% | -23% | -3
O=C(Nc1ccc2oc(-c3cccnc3)nc2c1)c1ccc2c(c1)OCCO2 | 1% | 20 | 8.3µM* | ? | 26
Cc1cc(=O)oc2cc(OCC(=O)N/N=C/c3ccccc3O)ccc12 | 5% | 4 | 66% | 9.3µM* | -4
O=C(c1cnn2c(C(F)F)cc(C3CC3)nc12)N1CCOCC1 | -2% | -28 | -1% | 2% | -5
CC1C/C(=N/NC(=O)c2cccc(F)c2)c2ccc(O)cc2C1 (stereo not given) | 4% | + | -18% | ? | 42*
CCn1cc(C(=O)NCC(OC)OC)c(=O)c2cc(S(=O)(=O)N(C)C3CCCCC3)ccc21 | 3% | 1 | ? | 14% | -1
Cc1nc2cc(NC(=O)c3ccc(Br)s3)ccc2s1 | -9% | 117* | 212% | 243% | 63*
SMILES | LmPK inhibitor | Shiga inhibitor | Pf growth 48h | Pf growth 96h | CHX counter
CCC(=O)Nc1cccc(-c2nc3ccccc3o2)c1 | -3% | 48 | 43% | . | 16*
CC(Sc1nn(-c2ccccc2)c(=S)s1)C(=O)NCC1CCCO1 (stereo not given) | . | . | 9.3µM* | 13µM* | .
COc1ccc(S(=O)(=O)N2CCC3(CC2)OCCN3S(=O)(=O)c2cccs2)cc1OC | . | . | ? | 9.3µM* | .
CCCn1c(/C=N/Nc2nc3ccccc3[nH]2)nc2ccccc21 | 1% | 46* | 1.9µM* | 4.1µM* | 49*
CC1Cc2cc(S(=O)(=O)N3CCN(c4ccccc4)CC3)ccc2N1C(=O)C1CC1 (stereo not given) | 15% | 22 | 7% | ? | -3
CNS(=O)(=O)c1ccc2c(c1)oc(=O)c1cc(S(=O)(=O)NC)ccc12 | 4% | 30 | 19% | 8% | 10
COCCCNC(=O)C1CCN(c2nc(C)cc(C)n2)CC1 | 1% | 1 | 3% | 5.2µM* | -5
Oc1[nH]c2ccccc2c1N=Nc1nc2ccccc2s1 | -10% | 49* | . | 297% | 35*
COc1ccc(CN(CCN(C)C)Cc2ccccc2)c(OC)c1 | 0% | -40 | 13µM* | . | -4
CCC1CCCCN1CCCNC(=O)c1cc2c(=O)oc3ccc(C)cc3c2s1 (stereo not given) | 8% | -2 | ? | 99% | -3
Cc1ccccc1C(=O)Nc1cc(C(F)(F)F)ccc1-n1cncn1 | . | . | ? | 12% | .
CN(C(=O)c1cc(COc2ccc(F)cc2Cl)on1)C1CCCc2ccccc21 (stereo not given) | -3% | 6 | ? | -2% | 1
CCN(CC)C(=O)C(=O)Nc1ccc(F)c(Cl)c1 | -18% | 88* | 54% | -16% | 28*
COc1cccc(-n2c(Cn3nc(C(F)(F)F)cc3C)n[nH]c2=S)c1 | -6% | -3 | 8% | -2% | -3
CC(Sc1nc(NCc2ccccc2)nc(N2CCOCC2)n1)C(=O)Nc1ccccc1 (stereo not given) | 8% | -7 | ? | . | -1
CCCCOCCCNC(=O)c1ccc2c(c1)OCO2 | -5% | 11 | 32% | 21% | 10
COc1ccc(NS(=O)(=O)c2ccc(NC(=O)c3cnn4c(C(F)F)cc(-c5ccc(C)cc5)nc34)cc2)cc1 | 0% | -15 | ? | 0.83µM* | -3
O=C(Nc1ccon1)Nc1cccc(Cl)c1Cl | 6% | 3 | 19% | 0% | 9.6*
Cc1ccccc1CCN(C(=O)c1csnn1)C(C(=O)NC1CCCC1)c1ccncc1 (stereo not given) | -5% | 12 | ? | -16% | 7
COc1cc(NC(=O)c2sc3ncn(CC(=O)N4CCCCC4)c(=O)c3c2C)cc(OC)c1OC | 5% | -7 | ? | 25% | -5
CSc1ccc(C2C(C(=O)c3ccco3)=C(O)C(=O)N2c2nnc(SC)s2)cc1 (stereo not given) | 10% | 75* | 65% | 77% | 36*
COc1ccccc1NC(=O)c1ccc(S(=O)(=O)N2CCCC2)cc1 | 9% | 4 | . | -26% | -1
CC1C(=O)Nc2ccc(S(=O)(=O)N3CCN(c4cccc(C(F)(F)F)c4)CC3)cc2NC1=O (stereo not given) | 4% | 13 | -14% | ? | -5
O=C(Nc1ccc(NC(=O)C2CC2)cc1)c1ccco1 | -9% | 63* | 164% | 3% | 43*
CCOC(=O)Cn1c(=O)oc2cc(S(=O)(=O)N3CCN(C(=O)c4ccco4)CC3)ccc21 | 1% | -16 | 34% | -2% | -3
COC(=O)CSc1nnc(SCc2ccc(Cl)cc2)s1 | 4% | 40 | . | -12% | 5
CC(C)C(NC(=O)c1ccc(S(=O)(=O)N2CCOCC2)cc1)c1nc2ccccc2[nH]1 (stereo not given) | 3% | -4 | -20% | 13µM* | -4
O=C(Nc1ccc2[nH]c(=O)[nH]c2c1)c1ccc([N+](=O)[O-])o1 | . | . | ? | 12µM* | .
